Screens from PubChem BioAssay.
PERK inhibitor – human PERK inhibition, primary cell-based screen; AID 1416; Q9NZJ5; inhibition, % at 5.6 µM; 220,000 compounds, 0.17% hits; CHO PERK-DD fusion, SEAP luminescence translation reporter;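 active = inhibition above the mean inhibition of all tested compounds plus 3 SD, set separately per screening campaign, cut at about 2.9% in these data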;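 note: PERK kinase domain activated by AP20187 dimerizer at 100 nM; 0% = DMSO with dimerizer and 100% = rapamycin at 8.4 µM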
ROMK primary – human ROMK K+ channel modulation, primary screen; P48048; Tet-inducible ROMK, thallium flux fluorescence; actives lie on both sides; B-score at 10 µM; 130,000 compounds, 2% hits; AID 1918;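 active = signal ratio slope over the read window, or its plate-corrected B-score, at least 3 SD from the plate mean, either direction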;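 note: B-score of the F/F0 ratio slope over 7 to 12 s after thallium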
Arbovirus inh – arbovirus infection inhibition; 200,000 compounds, 0.37% hits; inhibition, % at 10 µM; AID 1251; arbovirus infection cell-based antiviral screen; in the data active = inhibition above about 30%
WT yeast gro inh – growth inhibition of WT yeast, mitochondrial fusion screen. mitochondrial fusion phenotypic screen, WT strain. inhibition, % at 10 µM. 190,000 compounds, 2.1% hits. AID 1362; in the data active = inhibition above about 58%; tested in S. cerevisiae
ROMK retest – human ROMK channel modulation, retest confirmation | shares compounds with ROMK primary | 3,000 compounds, 54% hits | normalized thallium flux (F/F0 slope) at 10 µM | AID 1917 | ROMK thallium flux, fluorescence ratio; stronger effect = lower value;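 active = Flux at 10 µM at least 3 SD below or above vehicle control mean in one or both replicates; inconclusive = no clear call, values can overlap the other calls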
Numbers without * were called inactive. This is a sample that favours compounds with a hit; in the whole collection about 3.3% have one here.

`C=CCNC(=S)NNC(=O)COc1ccc(Br)cc1` gave PERK inhibitor 0.8, ROMK primary -0.34, Arbovirus inh -2.8 and WT yeast gro inh 43.4.
Screening O=C(Nc1ccc(Oc2cccc(C(F)(F)F)c2)nc1)c1cccs1 returned PERK inhibitor 0.2 and ROMK retest 0.064*.
Cc1ccc(S(=O)(=O)CCNC(=O)Cc2ccccc2)cc1 was read as PERK inhibitor -0.5, ROMK primary -0.884, Arbovirus inh 4.6 and WT yeast gro inh 9.3.
O=C(Nc1ccon1)c1ccc(N2CCCCC2)c([N+](=O)[O-])c1 was read as PERK inhibitor -0.2, ROMK primary -0.088, Arbovirus inh -7.5 and WT yeast gro inh 10.5.
`CCOC(=O)c1cnc(-n2nc(C)cc2C)nc1Nc1ccccc1OC` gave PERK inhibitor -0.2, Arbovirus inh 5.2 and WT yeast gro inh 13.0.
Screening CCCCc1ccc(N/C(N)=N/c2nc(C)cc(C)n2)cc1 returned PERK inhibitor -2.1 and ROMK retest 0.0566*.
N#Cc1c(NCc2ccccc2)ccnc1NCc1cccnc1 was read as PERK inhibitor -0.4, Arbovirus inh 14.7, WT yeast gro inh -15.8 and ROMK retest 0.0731.
CC1(CC(=O)N/N=C/c2cc([N+](=O)[O-])c(O)cc2O)OCCO1 was read as PERK inhibitor 0.6, ROMK primary 0.701, Arbovirus inh 26.8, WT yeast gro inh -13.4 and ROMK retest 0.0809.
For OC(CNC1CCCCC1)COCCOc1ccc(Br)cc1 (stereo not drawn) the results were PERK inhibitor -0.3, ROMK primary -4.07*, Arbovirus inh -32.4, WT yeast gro inh 27.6 and ROMK retest 0.0594*.
COCCNCc1nc2sc(C)c(-c3ccccc3)c2c(=O)[nH]1 was read as PERK inhibitor -1.0.
CC1=C(C(=O)OCC(Cl)(Cl)Cl)N2C(=O)C(NC(=O)Cc3ccccc3)C2SC1 (stereo not drawn) was read as PERK inhibitor 0.6, ROMK primary -3.08*, Arbovirus inh 6.8, WT yeast gro inh 28.4 and ROMK retest 0.0612*.
O=C(CC1C(=O)N(c2ccc(Cl)cc2)C(=S)N1CCc1ccncc1)Nc1ccc(F)cc1 (stereo not drawn) was read as PERK inhibitor -0.9, ROMK primary -0.00746, Arbovirus inh -4.7 and WT yeast gro inh -0.3.
Screening O=C(NCc1ccco1)C1CC(=O)N(c2ccc(O)cc2)C1 (stereo not drawn) returned PERK inhibitor 0.0, Arbovirus inh 8.8 and WT yeast gro inh 5.7.
For CN(C(=O)CSc1nnc(-c2ccncc2)n1C)C1CCS(=O)(=O)C1 (stereo not drawn) the results were PERK inhibitor 0.0, ROMK primary 3.1*, Arbovirus inh 6.1, WT yeast gro inh -4.1 and ROMK retest 0.0755.
For COc1ccc(NC(=O)Nc2c(SC)nsc2SC)cc1 the results were PERK inhibitor 0.8, ROMK primary 0.661, Arbovirus inh 13.1 and WT yeast gro inh 9.7.
For Cc1ccccc1-n1c(SCC(=O)N(C)C2CCS(=O)(=O)C2)nnc1-c1ccncc1 (stereo not drawn) the results were PERK inhibitor 0.7, ROMK primary 0.569, Arbovirus inh 15.3 and WT yeast gro inh 2.5.
Cn1c(-c2ccc3c(c2)OCO3)cnc1NCc1cccc(Cl)c1 was read as PERK inhibitor -0.7, ROMK primary -4.82*, Arbovirus inh -12.6, WT yeast gro inh 51.0 and ROMK retest 0.0646*.
Screening Cc1cc(C)nc(/N=C(\N)Nc2ccccc2-c2ccccc2)n1 returned PERK inhibitor -1.2, ROMK primary -4.82*, Arbovirus inh -2.5, WT yeast gro inh 0.0 and ROMK retest 0.053*.
COc1cc(C2C3=C(Nc4ncnn42)c2ccccc2CC3)cc(OC)c1OC (stereo not drawn) was read as PERK inhibitor -1.5, ROMK primary 3.91*, Arbovirus inh -10.7, WT yeast gro inh -2.4 and ROMK retest 0.0869.
`COc1ccc(OC)c(C2=NOC(C(=O)NCc3ccccn3)C2)c1` (stereo not drawn) gave PERK inhibitor 0.8, Arbovirus inh 9.0, WT yeast gro inh -14.2 and ROMK retest 0.0759.
CCOP(=O)(OCC)C(C)(C)NC(=O)Nc1ccc(Cl)c(Cl)c1 was read as PERK inhibitor -0.8.
CN(O)/C=N/C(=S)Nc1ccc(Cl)cc1Cl was read as PERK inhibitor 1.3, ROMK primary 2.4*, Arbovirus inh -4.4, WT yeast gro inh 2.7 and ROMK retest 0.0796.
For COCCCn1cnc2c(c1=O)c1nc3ccccc3nc1n2CCc1ccccc1 the results were PERK inhibitor -0.3, ROMK primary -3.14, Arbovirus inh -17.3 and WT yeast gro inh 15.7.
O=C(Nc1nccs1)c1cc(Cl)nc2ccccc12 was read as PERK inhibitor -0.3 and ROMK retest 0.0779.
Screening CCc1[nH]nc2c1C(c1ccsc1)C(C#N)=C(N)O2 (stereo not drawn) returned PERK inhibitor 1.5, ROMK primary -4.31*, Arbovirus inh -3.9, WT yeast gro inh -14.6 and ROMK retest 0.0629*.
Screening C=CCNC(=O)c1ccc(Sc2ccc(C)cc2)c([N+](=O)[O-])c1 returned PERK inhibitor 0.6, Arbovirus inh 4.3 and WT yeast gro inh -5.8.
`COc1cc(/C=N/NC(=O)C2(O)c3ccccc3-c3ccccc32)ccc1O` gave PERK inhibitor 0.2, ROMK primary -0.00927, Arbovirus inh -9.9 and WT yeast gro inh 6.5.
Screening CCN1/C(=C/c2ccc3cc(C)ccc3[n+]2CC)Sc2ccccc21 returned PERK inhibitor -0.8, Arbovirus inh -35.7 and WT yeast gro inh 66.5.
For Cc1nn(C(C)C(=O)NCc2ccco2)c(C)c1[N+](=O)[O-] (stereo not drawn) the results were PERK inhibitor 0.1, Arbovirus inh 2.5, WT yeast gro inh -26.5 and ROMK retest 0.0712.
`Nc1c(C(=O)c2ccccc2)sc2nsc(SCCN3CCCC3)c12` gave PERK inhibitor 0.5.
Cc1ccc(S(=O)(=O)N(C)CC(=O)OCC(=O)NC(c2ccccc2)c2ccccc2)cc1 was read as PERK inhibitor 0.1, ROMK primary 1.1, Arbovirus inh 9.0 and WT yeast gro inh -23.8.
For Cc1ccc(C(=O)Nc2ccccc2N2CCN(C(=O)C(C)C)CC2)cc1 the results were PERK inhibitor -1.6, ROMK primary -0.0324, Arbovirus inh -4.0 and WT yeast gro inh -17.0.
CC(=O)/C=C1/C(=O)Nc2ccccc21 was read as PERK inhibitor 0.2, ROMK primary -3.79*, Arbovirus inh -5.7, WT yeast gro inh 22.1 and ROMK retest 0.0343*.
`N=c1n(Cc2ccccc2)c2ccccc2n1CC(O)c1ccco1` (stereo not drawn) gave PERK inhibitor -1.2, ROMK primary -2.47*, Arbovirus inh 4.5, WT yeast gro inh -5.0 and ROMK retest 0.0611*.
`O=C(CN1CCCC1)Nc1c2c(nc3ccccc13)N(Cc1ccccc1)CC2` gave PERK inhibitor -1.0, ROMK primary -3.11*, Arbovirus inh -4.7, WT yeast gro inh -11.2 and ROMK retest 0.061*.
COc1ccc(C(=O)n2nc(C)cc2Nc2ccccc2)cc1 was read as PERK inhibitor 0.1, ROMK primary 1.75*, Arbovirus inh 2.5, WT yeast gro inh 50.0 and ROMK retest inconclusive.
Screening O=C(C1CCN(S(=O)(=O)c2cnc[nH]2)CC1)N(CCc1ccccc1)Cc1ccccc1 returned PERK inhibitor 0.8, ROMK primary -0.927, Arbovirus inh 2.2 and WT yeast gro inh -9.2.
